The results in this text go back to PubChem BioAssay AID504466 (National Center for Advancing Translational Sciences (NCATS), 2011).

Out of some 330,000 compounds screened, about 4,200 (1.3%) were called active. About 6% were inconclusive and are not listed. The call rests on the fitted dose curve; in most records, active means well fitted activation curve with a large enough effect; inconclusive means small, poorly fitted or top-dose-only effect; inactive means no such curve, though single readings can be large or run the other way. The list comes from a sample in which actives are over-represented; it also holds similar structures and randomly drawn compounds.
Potency means the concentration at half of the fitted maximal effect.

A short description of this test: qHTS screen for small molecules that induce genotoxicity in human embryonic kidney (HEK293T) cells expressing luciferase-tagged ELG1. Further: nearly all actives have a fitted effect of over 60% in size. On activity change, positive = activation: % of control where 0% means no effect. The settings on record: HEK293T ELG1-luciferase reporter, luminescence, 16 h; series mostly up to 46 µM; activity change, positive = activation: at the top concentration. The source says: NIH Molecular Libraries Probe Production Network [MLPCN] NIH Chemical Genomics Center [NCGC] MLPCN Grant: 1 R03 MH092164-01 Assay Provider: Kyungjae Myung, NHGRI, NIH Keywords: MLPCN, qHTS, NCGC, genotoxicity, cancer Assay Overview: Cancer cells divide rapidly compared to normal cells in the body. During cell division, cancer cells need to duplicate their genome by DNA replication. The failure of genome duplication leads to cancer cells' death. Therefore, inhibitors of DNA replication could specifically kill cancer cells. Based on this concept, many chemotherapeutic agents were developed and have been used to treat cancer patients. However, there are a limited number of agents available in the clinical setting, and some of those that do exist have low efficacy and severe side effects. Therefore, if we can find the compounds that effectively block DNA replication either by directly damaging DNA or by inhibiting other cellular mechanisms, the options for cancer treatment will be broadened. With this in mind, we developed a quantitative high-throughput ELG1-luciferase reporter gene assay. Since the level of human ELG1 protein is enhanced in response to genetic stresses, increases in luciferase activity can be used to identify compounds that cause genetic stress.
Assay Protocol Summary: For genotoxicity screening, 2,000 cells in 5 uL/well were dispensed into white, solid-bottom 1536-well plates using a solenoid-based dispenser. Following transfer of 23 nL compound or DMSO vehicle by a pin tool, the plates were incubated 16 hr at 37 °C and 5% CO2. 5 ul ONE-Glo (Promega) was then added to each plate and following a 30 min incubation at room temperature, luciferase activity was quantified on a ViewLux CCD-based plate reader.
(In qHTS, concentration-response curves come from the screen itself.)
Consider `O=C(Nc1ccc(N2CCOCC2)cc1)c1cccc(S(=O)(=O)N2CCOCC2)c1`, for which the “activity change, positive = activation” value is -1.33% (inactive).

In the case of `Cc1ccc(C)c(NC(=O)c2ccc(OC(=O)c3ccco3)cc2)c1`, the “activity change, positive = activation” value is 1.15% (inactive).

For the compound `CCN(CC)c1ccc(/C=N/NC(=O)c2cnccn2)c(O)c1`, the Potency was 18.3 µM (active).

Regarding `COc1ccc2sc(-c3ccc(S(C)(=O)=O)cc3)c(C#Cc3cncn3C)c2c1`, the “activity change, positive = activation” value was 8.77% (inactive). Regarding `Cc1ccc(C(=O)NNC(=O)c2ccncc2)cc1S(=O)(=O)N1CCCCC1`, the “activity change, positive = activation” value is 1.41% (inactive). Same read-out and setting: as for `CC1(c2ccccc2)NC(=O)N(CC(=O)N2CC(=O)Nc3ccccc32)C1=O` (configuration not stated), the figure is 0.668% (inactive). As for `O=C(COC(=O)c1n[nH]c2ccccc12)NCc1ccccc1`, the “activity change, positive = activation” value was 7.07% (inactive). As to `CCc1ccc2oc(-c3ccc(N)cc3)nc2c1`, the Potency is 0.206 µM (active). Consider `Cc1ccc(-c2noc(CC(c3ccccc3)c3ccccc3)n2)cc1`, for which the “activity change, positive = activation” value is -1.39% (inactive). With `CCOc1ccc(NC(=O)c2ccc(NC(=O)COC(=O)c3ccc(NC(=O)CC#N)cc3)cc2)cc1`, the Potency was 5.17 µM (active). As for `O=C(CSc1ccc(-c2ccc(-n3cccn3)cc2)nn1)Nc1ccc([N+](=O)[O-])cc1`, the Potency is 18.3 µM (active). Take `O=C(COC(=O)c1ccc(Br)o1)NC12CC3CC(CC(C3)C1)C2`: the “activity change, positive = activation” value was -1.36% (inactive). With `COC(=O)[C@]1(Cc2ccccc2)N[C@H](CN(C)S(=O)(=O)c2ccc(F)cc2)[C@@H]2C(=O)N(Cc3ccccc3)C(=O)[C@@H]21`, the “activity change, positive = activation” value was -1.12% (inactive).

Regarding `Cn1c(=O)n(C)c2cc(C(=O)Nc3ccc4c(c3)OCO4)ccc21`, the Potency is 8.2 µM (active). Consider `NC(=O)COC(=O)/C=C/c1ccc2ccccc2n1`, for which the “activity change, positive = activation” value was -0.149% (inactive). On to `O=C(COC(=O)c1cc(S(=O)(=O)N2CCOCC2)ccc1F)NC1CC1`, for which the “activity change, positive = activation” value was 1.88% (inactive). For `COc1ccc(C)cc1NC(=O)CSc1cccc[n+]1[O-]`, the “activity change, positive = activation” value is 5.29% (inactive). As to `O=C1COc2ccc(C(=O)COC(=O)CCOc3ccccc3)cc2N1`, the “activity change, positive = activation” value was -1.34% (inactive). As for `Cc1cc(=O)oc2cc(NC(=O)C(C)Oc3ccccc3)ccc12` (configuration not stated), the “activity change, positive = activation” value was 4.31% (inactive). Consider `COc1cc(NC(=O)CN(C)S(=O)(=O)c2ccc3nc(C)sc3c2)cc(OC)c1`, for which the “activity change, positive = activation” value was 9.88% (inactive). As for `O=C(Nc1ccccc1C(F)(F)F)c1cc(-c2ccc(O)cc2)on1`, the “activity change, positive = activation” value was 13.9% (inactive). In the case of `C=CC[C@H](CC(=O)N(CCO)Cc1ccccc1)C(=O)N[C@@H](COC(=O)[C@@H](CC=C)Cc1ccc(F)cc1)Cc1ccccc1`, the “activity change, positive = activation” value was -6.21% (inactive). Regarding `O=C(CN1C(=O)NC2(CCOc3ccccc32)C1=O)Nc1cccc([N+](=O)[O-])c1` (configuration not stated), the “activity change, positive = activation” value was -4.8% (inactive).

As to `COC(=O)c1ccc(/C=C/c2c(-c3ccc(OC)cc3)sc3ccccc23)cc1`, the “activity change, positive = activation” value is 0.743% (inactive). Consider `CCOC(=O)c1c(N)nn(C(=O)c2ccccc2)c1-c1ccccc1`, for which the “activity change, positive = activation” value was -8.81% (inactive).

Regarding `COc1ccc(C2(c3ccc(OC)cc3)NC(=O)N(CC(=O)Nc3cc(C)on3)C2=O)cc1`, the “activity change, positive = activation” value was -1.6% (inactive).

For the compound `C[C@H](CO)N1C[C@H](C)[C@@H](CN(C)Cc2ccc(-c3ccccc3)cc2)Oc2ccc(NC(=O)Cn3cnnn3)cc2C1=O`, the “activity change, positive = activation” value is -0.487% (inactive).
